Measurements from PubChem BioAssay AID911 (National Center for Advancing Translational Sciences (NCATS), 2007).
The other results are listed elsewhere or left out. Entries that show only a call come without a potency. Results filed as inconclusive are left out. Calls of active or inactive are those of the source. The call rests on the fitted dose curve.

These molecules were tested against Microtubule-associated protein tau (Homo sapiens) (UniProt P10636) (assay: Tau ThS binding assay). Conditions: recombinant tau filaments, Thioflavin S fluorescence displacement.
Microtubule-associated protein tau (Homo sapiens), sequence (P10636 whole entry, looked up): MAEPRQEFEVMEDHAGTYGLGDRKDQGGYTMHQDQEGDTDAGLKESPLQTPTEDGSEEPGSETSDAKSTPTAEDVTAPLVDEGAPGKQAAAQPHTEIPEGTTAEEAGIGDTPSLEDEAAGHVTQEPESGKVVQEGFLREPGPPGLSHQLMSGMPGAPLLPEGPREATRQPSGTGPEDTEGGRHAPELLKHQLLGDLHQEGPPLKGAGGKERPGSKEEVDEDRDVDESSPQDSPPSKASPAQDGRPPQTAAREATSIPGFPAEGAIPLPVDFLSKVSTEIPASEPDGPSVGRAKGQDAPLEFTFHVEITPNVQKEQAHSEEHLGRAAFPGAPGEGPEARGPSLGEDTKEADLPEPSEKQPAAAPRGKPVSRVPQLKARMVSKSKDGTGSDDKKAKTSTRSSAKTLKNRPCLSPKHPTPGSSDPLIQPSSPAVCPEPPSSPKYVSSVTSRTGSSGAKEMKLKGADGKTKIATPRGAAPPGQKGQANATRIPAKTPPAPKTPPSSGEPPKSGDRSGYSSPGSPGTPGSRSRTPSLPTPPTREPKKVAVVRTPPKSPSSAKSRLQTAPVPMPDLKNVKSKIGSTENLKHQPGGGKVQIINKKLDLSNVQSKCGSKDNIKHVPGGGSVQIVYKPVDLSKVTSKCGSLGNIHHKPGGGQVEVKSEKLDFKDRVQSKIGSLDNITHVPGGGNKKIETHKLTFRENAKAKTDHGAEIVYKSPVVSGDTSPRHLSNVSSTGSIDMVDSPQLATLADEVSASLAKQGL
Text: NIH Molecular Libraries Screening Centers Network [MLSCN] NIH Chemical Genomics Center [NCGC] MLSCN Grant: 1 X01 MH079825-01 Assay Provider: Jeffrey A. Kuret, Ohio State University NCGC Assay Overview: This assay is a confirmation study for the qHTS Assay for Tau Filament Binding (PubChem AID 596). Tau monomers form filaments in vitro in the presence of arachidonic acid. The dye Thioflavine S (ThS) binds to tau filaments and upon binding, increases in fluorescence several fold. Small molecules that displace ThS binding or prevent filament binding are identified by a reduction in ThS fluorescence.
NCGC Assay Protocol Summary The assay was performed in 96-well round bottom opaque plates (VWR, West Chester, PA) in 100 uL final volume. Recombinant His6-htau40 was diluted to 5 uM in assembly buffer (10 mM HEPES, pH 7.4, 100 mM NaCl, 5 mM dithiothreitol) containing 50 uM arachidonic acid inducer. ThS probe was then added to a final concentration of 10 uM with test compounds assayed at nine 3-fold dilutions beginning at 10 uM final concentration. Each compound was tested at least twice in separate assays. Controls without protein or without compound were included on each plate. […] Fluorescence (ex = 440 nm; em = 485 nm) was measured after brief shaking (10 s) in a FlexStation plate reader (Molecular Devices, Sunnyvale, CA) operated at sensitivity 10, automatic PMT. […]
With `O=C(CCCCn1c(=O)[nH]c2ccccc2c1=O)NCc1ccc2c(c1)OCO2` the outcome was “inactive”.
With `Oc1ccc(O)c2c(O)cccc12` the Potency was 4.97 µM (active).
